In PMC7862700, “An all-to-all approach to the identification of sequence-specific readers for epigenetic DNA modifications on cytosine” one finds binding signal data, which are given here for eight sequences.

Holding throughout (assay): DAPPL (digital affinity profiling via proximity ligation, sequencing); 10 mM Tris-HCl pH 7.5, 50 mM NaCl, 1 mM DTT, 4% glycerol, room temperature, 30 min; GST-TFs on glutathione beads, 16-mer random dsDNA library, 0.1% formaldehyde crosslink after washing; high values mean tight binding
Holding throughout (conditions): protein: recombinant; tags: N-terminal GST; dsDNA, one strand shown

The target in one experiment is T1, FLI1 (Homo sapiens, UniProt Q01543 1-452).
T1 sequence: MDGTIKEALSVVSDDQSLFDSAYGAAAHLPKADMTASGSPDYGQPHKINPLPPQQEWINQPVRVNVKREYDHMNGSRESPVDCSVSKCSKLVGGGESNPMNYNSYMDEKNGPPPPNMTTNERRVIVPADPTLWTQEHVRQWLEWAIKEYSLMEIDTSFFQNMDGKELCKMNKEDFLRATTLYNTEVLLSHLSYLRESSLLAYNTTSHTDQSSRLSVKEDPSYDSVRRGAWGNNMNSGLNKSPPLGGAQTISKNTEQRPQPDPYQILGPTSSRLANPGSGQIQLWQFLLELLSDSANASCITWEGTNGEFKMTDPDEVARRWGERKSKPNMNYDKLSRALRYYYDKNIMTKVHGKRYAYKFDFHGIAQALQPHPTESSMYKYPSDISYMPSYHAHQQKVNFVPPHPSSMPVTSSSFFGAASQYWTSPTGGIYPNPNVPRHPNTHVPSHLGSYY
A digest of the protocol: (§1)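 Human transcription factors fused to GST were expressed in yeast, captured on glutathione beads, given DNA barcodes and pooled with a GST-only negative control. Pools were incubated with 200 nmole of a 16-mer random double-stranded DNA library in Tris/NaCl/DTT/glycerol buffer at room temperature for 30 min. They were then washed, crosslinked with 0.1% formaldehyde, proximity-ligated (BsaI/T4 ligase, 1 h, 37 °C), PCR-amplified and sequenced on an Illumina NextSeq500. Binding signal is each 6-mer's read frequency for a factor divided by its frequency for the GST control.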

A further experiment concerns the target T2, ELK1 (Homo sapiens, UniProt P19419 1-428).
T2 sequence: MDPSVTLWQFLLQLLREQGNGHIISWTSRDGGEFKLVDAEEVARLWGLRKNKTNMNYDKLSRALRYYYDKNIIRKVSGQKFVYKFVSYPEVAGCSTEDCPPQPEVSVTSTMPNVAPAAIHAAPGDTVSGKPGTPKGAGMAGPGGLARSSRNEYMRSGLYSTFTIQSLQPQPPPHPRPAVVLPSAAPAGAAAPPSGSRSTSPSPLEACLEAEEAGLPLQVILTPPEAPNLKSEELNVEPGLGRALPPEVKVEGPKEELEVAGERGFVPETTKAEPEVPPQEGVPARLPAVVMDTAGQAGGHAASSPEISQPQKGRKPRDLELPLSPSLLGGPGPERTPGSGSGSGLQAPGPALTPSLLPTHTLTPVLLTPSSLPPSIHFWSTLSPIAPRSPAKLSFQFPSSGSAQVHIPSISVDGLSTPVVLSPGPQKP
A digest of the protocol: as §1

The target in another experiment is T3, GABPA (Homo sapiens, UniProt Q06546 1-454).
T3 sequence: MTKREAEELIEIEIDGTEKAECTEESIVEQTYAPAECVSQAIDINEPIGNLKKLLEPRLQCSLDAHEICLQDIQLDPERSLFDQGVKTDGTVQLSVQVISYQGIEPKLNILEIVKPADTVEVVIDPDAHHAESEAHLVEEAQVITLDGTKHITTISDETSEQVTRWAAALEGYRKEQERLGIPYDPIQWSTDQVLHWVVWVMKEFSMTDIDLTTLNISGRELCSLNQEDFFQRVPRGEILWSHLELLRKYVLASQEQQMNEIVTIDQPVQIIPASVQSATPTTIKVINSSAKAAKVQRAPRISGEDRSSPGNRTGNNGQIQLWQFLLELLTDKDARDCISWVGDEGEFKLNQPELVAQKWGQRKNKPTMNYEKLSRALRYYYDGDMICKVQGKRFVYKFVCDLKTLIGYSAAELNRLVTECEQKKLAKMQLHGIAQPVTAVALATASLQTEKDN
In a few lines:
as §1

For the next experiment, the target named is T4, ERG (Homo sapiens, UniProt P11308 1-479).
T4 sequence: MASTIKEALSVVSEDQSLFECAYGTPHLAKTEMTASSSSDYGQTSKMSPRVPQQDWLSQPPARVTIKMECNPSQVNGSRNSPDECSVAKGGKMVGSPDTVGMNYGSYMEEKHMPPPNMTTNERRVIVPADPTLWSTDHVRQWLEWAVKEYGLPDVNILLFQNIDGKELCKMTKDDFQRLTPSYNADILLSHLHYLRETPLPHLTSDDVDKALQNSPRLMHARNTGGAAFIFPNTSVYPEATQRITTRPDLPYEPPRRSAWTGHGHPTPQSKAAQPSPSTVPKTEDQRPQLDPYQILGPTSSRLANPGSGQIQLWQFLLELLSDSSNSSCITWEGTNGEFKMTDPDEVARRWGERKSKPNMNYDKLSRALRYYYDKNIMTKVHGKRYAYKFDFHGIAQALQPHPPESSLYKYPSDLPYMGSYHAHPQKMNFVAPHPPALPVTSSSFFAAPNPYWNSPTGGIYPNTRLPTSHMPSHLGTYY
A digest of the protocol: as §1

A further experiment addresses ELF1 (Homo sapiens, UniProt P32519 1-619). A digest of the protocol:
as §1

The next experiment has as its target T5, EHF (Homo sapiens, UniProt Q9NZC4 1-300).
T5 sequence: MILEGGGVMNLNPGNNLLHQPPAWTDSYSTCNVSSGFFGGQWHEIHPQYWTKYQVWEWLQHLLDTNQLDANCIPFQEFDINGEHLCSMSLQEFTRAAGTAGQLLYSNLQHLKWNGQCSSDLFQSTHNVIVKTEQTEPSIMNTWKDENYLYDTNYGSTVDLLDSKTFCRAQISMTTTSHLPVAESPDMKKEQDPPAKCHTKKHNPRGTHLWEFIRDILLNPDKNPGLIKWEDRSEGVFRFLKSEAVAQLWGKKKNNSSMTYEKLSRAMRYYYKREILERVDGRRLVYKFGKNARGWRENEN
In a few lines:
as §1

A further experiment addresses SPI1 (Homo sapiens, UniProt P17947 1-270). A digest of the protocol: as §1
A further experiment deals with SPIB (Homo sapiens, UniProt Q01892 1-262). In a few lines:
as §1

Another experiment has as its target T6, ELK3 (Homo sapiens, UniProt P41970 1-407).
T6 sequence: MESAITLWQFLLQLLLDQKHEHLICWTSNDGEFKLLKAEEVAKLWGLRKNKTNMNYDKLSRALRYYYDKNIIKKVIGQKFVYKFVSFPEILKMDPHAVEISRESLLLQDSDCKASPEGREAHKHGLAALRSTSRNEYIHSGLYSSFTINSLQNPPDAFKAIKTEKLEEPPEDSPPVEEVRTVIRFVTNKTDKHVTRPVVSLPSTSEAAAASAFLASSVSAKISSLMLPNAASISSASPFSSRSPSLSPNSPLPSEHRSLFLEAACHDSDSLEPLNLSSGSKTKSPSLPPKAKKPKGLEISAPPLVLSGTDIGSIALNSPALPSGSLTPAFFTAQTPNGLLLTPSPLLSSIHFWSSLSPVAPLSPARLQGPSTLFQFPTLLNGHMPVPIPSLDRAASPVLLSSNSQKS
In a few lines: as §1

ELF1, sequence (P32519 whole entry): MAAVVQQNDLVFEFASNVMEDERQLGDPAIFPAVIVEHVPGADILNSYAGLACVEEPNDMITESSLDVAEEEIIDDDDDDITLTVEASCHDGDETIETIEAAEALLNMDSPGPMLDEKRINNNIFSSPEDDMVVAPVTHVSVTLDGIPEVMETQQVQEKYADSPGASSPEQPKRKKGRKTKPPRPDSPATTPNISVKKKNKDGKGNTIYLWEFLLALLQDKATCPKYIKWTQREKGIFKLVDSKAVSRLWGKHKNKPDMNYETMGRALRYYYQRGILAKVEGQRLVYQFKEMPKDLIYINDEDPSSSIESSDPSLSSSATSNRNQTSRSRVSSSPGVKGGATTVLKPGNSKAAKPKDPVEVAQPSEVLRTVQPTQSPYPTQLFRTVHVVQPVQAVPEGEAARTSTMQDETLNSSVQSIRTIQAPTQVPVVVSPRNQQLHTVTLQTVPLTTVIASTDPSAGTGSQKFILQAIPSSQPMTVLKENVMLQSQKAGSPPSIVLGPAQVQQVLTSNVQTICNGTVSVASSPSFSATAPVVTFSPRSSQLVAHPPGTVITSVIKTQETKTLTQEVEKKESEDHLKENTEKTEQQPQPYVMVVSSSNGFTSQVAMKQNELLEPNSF
SPIB, sequence (Q01892 whole entry): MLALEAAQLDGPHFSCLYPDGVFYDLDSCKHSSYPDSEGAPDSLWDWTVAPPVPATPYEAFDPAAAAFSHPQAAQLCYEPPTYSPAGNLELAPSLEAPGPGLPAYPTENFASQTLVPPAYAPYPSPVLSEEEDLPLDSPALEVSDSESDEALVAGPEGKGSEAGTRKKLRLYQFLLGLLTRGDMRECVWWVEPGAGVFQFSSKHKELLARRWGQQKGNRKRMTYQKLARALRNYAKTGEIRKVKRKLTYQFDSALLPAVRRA

As to GAAGAA, the binding signal with FLI1 was 1.03 fold enrichment (6-mer frequency, TF over GST control); with ELK1 it was 1.11 fold enrichment (6-mer frequency, TF over GST control); with GABPA, 1.14 fold enrichment (6-mer frequency, TF over GST control); with ERG it was 1.19 fold enrichment (6-mer frequency, TF over GST control); in the experiment with ELF1, 1.12 fold enrichment (6-mer frequency, TF over GST control); with EHF it was 1.14 fold enrichment (6-mer frequency, TF over GST control). The binding signal with SPI1 was 1.13 fold enrichment (6-mer frequency, TF over GST control); with SPIB, 1.03 fold enrichment (6-mer frequency, TF over GST control); with ELK3, 1.13 fold enrichment (6-mer frequency, TF over GST control).
For the sequence GCGTCC, the binding signal in the experiment with FLI1 was 1.26 fold enrichment (6-mer frequency, TF over GST control); with ELK1, 1.27 fold enrichment (6-mer frequency, TF over GST control); in the experiment with GABPA, 1.27 fold enrichment (6-mer frequency, TF over GST control); in the experiment with ERG, 1.28 fold enrichment (6-mer frequency, TF over GST control); in the experiment with ELF1, 1.26 fold enrichment (6-mer frequency, TF over GST control); with EHF, 1.22 fold enrichment (6-mer frequency, TF over GST control). For the same sequence, the binding signal was 1.23 fold enrichment (6-mer frequency, TF over GST control) in the experiment with SPI1; 1.3 fold enrichment (6-mer frequency, TF over GST control) in the experiment with SPIB; 1.29 fold enrichment (6-mer frequency, TF over GST control) with ELK3.
As for ATTGCT, the binding signal with FLI1 was 1.24 fold enrichment (6-mer frequency, TF over GST control); in the experiment with ELK1, 1.19 fold enrichment (6-mer frequency, TF over GST control); with GABPA it was 1.27 fold enrichment (6-mer frequency, TF over GST control); in the experiment with ERG, 1.25 fold enrichment (6-mer frequency, TF over GST control); in the experiment with ELF1, 1.24 fold enrichment (6-mer frequency, TF over GST control); in the experiment with EHF, 1.31 fold enrichment (6-mer frequency, TF over GST control). For the same sequence, the binding signal was 1.1 fold enrichment (6-mer frequency, TF over GST control) with SPI1; 1.3 fold enrichment (6-mer frequency, TF over GST control) in the experiment with SPIB; 1.22 fold enrichment (6-mer frequency, TF over GST control) with ELK3.
For ACAAGC, the binding signal with FLI1 is 1.1 fold enrichment (6-mer frequency, TF over GST control); with ELK1, 1.11 fold enrichment (6-mer frequency, TF over GST control); in the experiment with GABPA, 1.09 fold enrichment (6-mer frequency, TF over GST control); in the experiment with ERG it was 1.08 fold enrichment (6-mer frequency, TF over GST control); with ELF1 it was 1.1 fold enrichment (6-mer frequency, TF over GST control); with EHF it was 1.08 fold enrichment (6-mer frequency, TF over GST control). Also, the binding signal with SPI1 was 1.04 fold enrichment (6-mer frequency, TF over GST control); in the experiment with SPIB, 1.12 fold enrichment (6-mer frequency, TF over GST control); in the experiment with ELK3 it was 1.16 fold enrichment (6-mer frequency, TF over GST control).
As to CTATCG, the binding signal with FLI1 is 1.13 fold enrichment (6-mer frequency, TF over GST control); in the experiment with ELK1, 1.14 fold enrichment (6-mer frequency, TF over GST control); in the experiment with GABPA it was 1.05 fold enrichment (6-mer frequency, TF over GST control); with ERG, 1.09 fold enrichment (6-mer frequency, TF over GST control); with ELF1, 1.11 fold enrichment (6-mer frequency, TF over GST control); with EHF, 1.07 fold enrichment (6-mer frequency, TF over GST control). The binding signal is 1.13 fold enrichment (6-mer frequency, TF over GST control) with SPI1; 1.11 fold enrichment (6-mer frequency, TF over GST control) with SPIB; 1.08 fold enrichment (6-mer frequency, TF over GST control) with ELK3.
Take TACACA: the binding signal with FLI1 was 1.21 fold enrichment (6-mer frequency, TF over GST control); with ELK1, 1.14 fold enrichment (6-mer frequency, TF over GST control); with GABPA it was 1.15 fold enrichment (6-mer frequency, TF over GST control); in the experiment with ERG, 1.26 fold enrichment (6-mer frequency, TF over GST control); with ELF1, 1.21 fold enrichment (6-mer frequency, TF over GST control); with EHF, 1.25 fold enrichment (6-mer frequency, TF over GST control). Besides, the binding signal is 1.11 fold enrichment (6-mer frequency, TF over GST control) with SPI1; 1.23 fold enrichment (6-mer frequency, TF over GST control) in the experiment with SPIB; 1.18 fold enrichment (6-mer frequency, TF over GST control) with ELK3.
With TTGCAC, the binding signal is 1.3 fold enrichment (6-mer frequency, TF over GST control) with FLI1; 1.32 fold enrichment (6-mer frequency, TF over GST control) in the experiment with ELK1; 1.27 fold enrichment (6-mer frequency, TF over GST control) in the experiment with GABPA; 1.27 fold enrichment (6-mer frequency, TF over GST control) with ERG; 1.28 fold enrichment (6-mer frequency, TF over GST control) with ELF1; 1.21 fold enrichment (6-mer frequency, TF over GST control) with EHF. Moreover, the binding signal with SPI1 is 1.26 fold enrichment (6-mer frequency, TF over GST control); with SPIB it was 1.16 fold enrichment (6-mer frequency, TF over GST control); with ELK3, 1.34 fold enrichment (6-mer frequency, TF over GST control).
As to GCATCC, the binding signal with FLI1 was 1.55 fold enrichment (6-mer frequency, TF over GST control); in the experiment with ELK1, 1.67 fold enrichment (6-mer frequency, TF over GST control); with GABPA it was 1.36 fold enrichment (6-mer frequency, TF over GST control); with ERG, 1.68 fold enrichment (6-mer frequency, TF over GST control); with ELF1 it was 1.44 fold enrichment (6-mer frequency, TF over GST control); with EHF, 1.55 fold enrichment (6-mer frequency, TF over GST control). The binding signal was 1.47 fold enrichment (6-mer frequency, TF over GST control) with SPI1; 1.6 fold enrichment (6-mer frequency, TF over GST control) with SPIB; 1.7 fold enrichment (6-mer frequency, TF over GST control) in the experiment with ELK3.
